Experimental findings from PubChem BioAssay AID1259343 (VanderVen Lab, College of Veterinary Medicine, Cornell …, 2017) are described below.

Molecules are shown by their SMILES. The whole screen tested about 6,200 compounds, of which about 2,900 (47%) were called active. No stated cut-off is given here; in the data, active means inhibition above about 50%; inactive means the rest. So high a share suggests a set chosen from earlier hits. The list shows a part of the results.

The nature of the assay: Mycobacterium tuberculosis growth inhibition, primary screen (AID 1259343). The settings on record: inhibition: at 10 µM, active compounds read high; outcome: 10 uM.
With `Cc1ccc(OCc2cc(C(=O)N3CCC(C(=O)c4ccccc4)CC3)no2)cn1`, the inhibition entry was “inactive”.

Consider `Fc1ccc(NC(=S)NC2CCCCC2)c(F)c1F`, for which the inhibition was 18.1% (inactive).

On to `CC[C@@H](C(=O)[C@@H](C)[C@@H](O)[C@H](C)[C@@H]1O[C@@H]([C@@H](CC)C(=O)O)CC[C@@H]1C)[C@H]1OC2(C=C[C@@H](O)[C@]3(CC[C@@](C)([C@H]4CC[C@](O)(CC)[C@H](C)O4)O3)O2)[C@H](C)C[C@@H]1C` (stereo partly specified), for which the inhibition was 100% (active).

`Cc1cccc(OCCN(C)C(=O)/C=C/c2ccc3c(c2)OCO3)c1`: the inhibition is 34.9% (inactive).

Consider `Cc1noc(CNC(C)(C)Cc2ccc(Br)cc2)n1`, for which the inhibition was -9.14% (inactive).

As for `COc1ccc(Cl)cc1CN(C)C(=O)Nc1ccc(F)cc1F`, the inhibition is -16.8% (inactive).

With `Nc1cnn(Cc2ccc(Br)cc2)c1`, the inhibition was 94.8% (active).

Consider `CCOC(=O)CN1C(=O)CSC1=CC#N`, for which the inhibition was 26.1% (inactive).

In the case of `c1ccc(OCc2noc(COc3ccc4ncccc4c3)n2)cc1`, the inhibition is 64.9% (active).

Consider `O=C(CC1SC(=NCc2ccco2)NC1=O)Nc1ccc(OC(F)(F)F)cc1` (stereo unspecified), for which the inhibition was 21.7% (inactive).

For the compound `Clc1ccc(C2CN(Cc3cc(-c4ccccn4)no3)CCO2)cc1Cl` (stereo unspecified), the inhibition is 21% (inactive).

Take `O=C(NNC(=O)C12CC3CC(CC(C3)C1)C2)c1sccc1-n1cccc1`: the inhibition is 61.1% (active).

With `CC(C)CN(CC(=O)Nc1nc(CC(=O)NCc2ccc(F)cc2)cs1)C(=O)c1ccc(Cl)cc1`, the inhibition was -3.41% (inactive).

As for `CCOP(=O)(Oc1ccccc1)c1c([N+](=O)[O-])cc(C(F)(F)F)cc1[N+](=O)[O-]` (stereo unspecified), the inhibition is 94.9% (active).

Consider `CCn1c(O)c(C=NC2CCCCCC2)c(=O)n(CC)c1=S`, for which the inhibition is 102% (active).

Regarding `CCCC(C)C(=O)Nc1ccc(-c2nccs2)cc1` (stereo unspecified), the inhibition is 89.9% (active).

As for `Fc1ccc2c(c1)C(=NNc1nc3ccccc3s1)CCS2`, the inhibition was -16.9% (inactive).

For `COCCCn1c(=S)[nH]c2sc3c(c2c1=O)CCCC3`, the inhibition was 20.5% (inactive).

`Cc1ccc(C(C)NC(=O)Nc2ccc(C#N)c(Cl)c2)o1` (stereo unspecified): the inhibition was 89.3% (active).

Turning to `O=C(Nc1ccc(Cl)c(Cl)c1)Nc1ccc(I)cc1F`, the inhibition was -10.8% (inactive).

Take `COc1ccccc1Nc1nnc(SCC(=O)c2ccc(O)c(O)c2)s1`: the inhibition is 83.9% (active).

Take `CCc1ccc(NC(=O)CNc2ccc(F)c(F)c2F)cc1`: the inhibition was 96.5% (active).

On to `C=CCN=c1scc(-c2ccc(Cl)c(Cl)c2)n1N=Cc1cccnc1`, for which the inhibition is 68.1% (active).

Turning to `O=C1CCC2(CCCO2)CCN1Cc1ccc(C(F)(F)F)nc1` (stereo unspecified), the inhibition was -2.37% (inactive).

Consider `O=C1/C(=C/c2ccc(O)cc2)C(N2CCOCC2)=NN1c1ccc([N+](=O)[O-])cc1`, for which the inhibition is 36.6% (inactive).

`COc1cccc(-c2cc(C(=O)O)n3nc(-c4ccccc4)cc3n2)c1`: the inhibition is 104% (active).

For `CCN(CC)c1ccc(CN(C)S(=O)(=O)c2ccc(F)cc2)cc1`, the inhibition is 33.5% (inactive).

As for `CCOC(=O)c1ccc(C#Cc2ccc3c(c2)C(C)(C)CCS3)nc1`, the inhibition was 87.4% (active).

Regarding `N#Cc1ccc(CSc2ncccn2)cc1`, the inhibition was -28.1% (inactive).

With `CN=c1scc(-c2ccc(F)cc2)n1N=Cc1cccc(C(F)(F)F)c1`, the inhibition was -44.1% (inactive).

On to `COc1ccc(CNS(=O)(=O)c2ccc3c(c2)CCCC3)cc1`, for which the inhibition was -18% (inactive).

Consider `O=S(=O)(CCCOc1ccc2c(c1)OCO2)NC1CCCCC1`, for which the inhibition was 99.2% (active).

On to `NC(Cc1ccc(C(F)(F)F)cc1)c1csc(Nc2ncccn2)n1` (stereo unspecified), for which the inhibition is 29.2% (inactive).

On to `CN(C)CCNc1c2c(c(C#N)c3nc4ccccc4n13)CCCC2`, for which the inhibition was 20% (inactive).

`c1cc(-c2nc3cc(Oc4ccc5oc(-c6ccncc6)nc5c4)ccc3o2)ccn1`: the inhibition is 32.7% (inactive).

As to `CN1CCc2c(sc(NC(=O)c3cccs3)c2-c2nc3ccccc3s2)C1`, the inhibition is 45.1% (inactive).

As for `c1ccc(-c2cc(Sc3nnc(-c4ccncc4)o3)n3ncnc3n2)cc1`, the inhibition is 102% (active).

In the case of `O=C(CSc1ncnc2c1nnn2Cc1ccc(F)cc1)N1CCCCCC1`, the inhibition is -40.9% (inactive).

As to `CCCOc1ccc(F)cc1-c1cc(C(=O)NC2CCCCC2)[nH]n1`, the inhibition is 28% (inactive).

For the compound `O=C(NCCC12CC3CC(CC(C3)C1)C2)C12CC3CC(CC(C3)C1)C2`, the inhibition is -25.6% (inactive).

For the compound `Cc1cc(OCC2CN(C(=O)Cc3ccc4c(c3)OCO4)CCO2)ccc1Cl` (stereo unspecified), the inhibition is 65.7% (active).

As to `CN(C)N=CC=C1CCC(=Cc2ccc(C(F)(F)F)cc2)C1=O`, the inhibition was 8.26% (inactive).

Turning to `CCOC(=O)C(C)Sc1ncnc2c1nnn2-c1ccc(F)cc1` (stereo unspecified), the inhibition was 60% (active).

`C/C(=C/C(=O)C(C#N)c1nc2cc(Cl)ccc2s1)C1CC1` (stereo unspecified): the inhibition was 63.6% (active).

In the case of `c1ccc(-c2nnc(CSc3nnc(-c4ccccc4)o3)o2)cc1`, the inhibition was 101% (active).

Regarding `CN(C)c1c(Cl)cccc1NC(=O)NCc1ccoc1`, the inhibition is 40.8% (inactive).

For `OCC#CCSc1nnc(-c2ccccc2Br)o1`, the inhibition was 99.2% (active).

Turning to `CCCCc1ccc(N2C3=[N+](CCCS3)CC2(O)c2ccc(C)cc2)cc1` (stereo unspecified), the inhibition was 79.3% (active).

`Cc1cc(Oc2ccc(C(C)C)cc2)nc(SCc2ccc(F)c(F)c2)n1`: the inhibition is -1.84% (inactive).

For the compound `COc1ccccc1Oc1cc(Cl)ncn1`, the inhibition was 53.5% (active).

For the compound `Brc1ccc2nc(NCc3ccccn3)nc(-c3ccccc3)c2c1`, the inhibition was 1.6% (inactive).

`CC(C)Cc1noc(Cn2cc(I)cn2)n1`: the inhibition was 91.5% (active).

As for `Cc1cccc2c(=O)n(CC(=O)NCCc3cccc(F)c3)cnc12`, the inhibition was 25.4% (inactive).

`Cc1ccc(C(=O)NCC2CCCCC2)c(C2CCN(C(=O)c3ccccc3)CC2)n1`: the inhibition was 31.2% (inactive).

Take `O=C(NS(=O)(=O)Cc1ccccc1)c1sccc1C1CC1`: the inhibition was 10.6% (inactive).

Consider `CC(C)c1cc2c(c(O)c1O)[C@@]1(C(=O)O)CCCC(C)(C)C1CC2` (stereo partly specified), for which the inhibition is 48.2% (inactive).

Turning to `CN(C)C(=O)On1nnc2ccccc21`, the inhibition was 26.9% (inactive).

Turning to `COc1ccc(-c2nc(C=CC(=O)N3CCCC4CCCCC43)cs2)cc1` (stereo unspecified), the inhibition is 62.1% (active).

As to `COC(=O)COc1cc(Cl)c(Cl)cc1Cl`, the inhibition was 77.4% (active).

With `CCOc1ccc2oc(C(=O)NC(C)(C)CC)c(C)c2c1`, the inhibition was 64% (active).

Turning to `Cc1cc(NC(=O)C(C)Oc2ccc3c(=O)c(-c4ccccc4)c(C)oc3c2)no1` (stereo unspecified), the inhibition was 70.1% (active).

Regarding `COc1cccc(C(=O)CSc2nnc(NC(=O)c3cccc(Cl)c3)s2)c1`, the inhibition was 55.3% (active).

As to `Cc1ccc(NC(=O)CC(=O)N2CCC(C(O)CC(C)C)CC2)cc1Cl` (stereo unspecified), the inhibition was 88.3% (active).

Turning to `O=[N+]([O-])c1ccc(C=NC2=NN(c3cccc(C(F)(F)F)c3)CC2)o1`, the inhibition is 87.8% (active).

Consider `O=S(CCCOc1ccc(F)cc1)Cc1ccc(F)cc1Cl` (stereo unspecified), for which the inhibition is 89.6% (active).

Take `CN1CCN(S(=O)(=O)c2ccc(SCCOc3ccccc3Cl)nc2)CC1`: the inhibition was 90% (active).

`OCC#Cc1csc(CN2CCN(c3nccc4ccccc34)CC2)c1`: the inhibition was 51.9% (active).

Regarding `CCc1ccc(CN(C)C(=O)c2cc(COc3ccc(OC)cc3Cl)on2)nc1`, the inhibition is 73% (active).

For `CSc1nc2c(c(=O)n(C)c(=O)n2C)n1CCCc1ccccc1`, the inhibition was 28.2% (inactive).

On to `Cc1nc(NC(=O)CNC(=O)Cc2cccc(F)c2)sc1SCC#N`, for which the inhibition was 81.8% (active).

Regarding `c1ccc(-c2cc(NCCCn3ccnc3)n3ncc(-c4ccccc4)c3n2)cc1`, the inhibition is -16.1% (inactive).

Regarding `COc1ccc(C(=O)N2CCOC(CCc3ccccc3)C2)cc1F` (stereo unspecified), the inhibition is 57.4% (active).

With `CC(=O)Nc1ccc(OCc2cccc(F)c2)c(Cl)c1`, the inhibition was 85.1% (active).

With `CN1CCN(c2ccc3nc(-c4c(N)c5c(F)cccc5[nH]c4=O)[nH]c3c2)CC1`, the inhibition is 30.7% (inactive).

On to `O=c1[nH]c(NCCO)nc2c1C1(CCCC1)Cc1ccccc1-2`, for which the inhibition was 3.77% (inactive).

On to `Cc1ccc(C)c(Nc2nc(-c3ccc([N+](=O)[O-])cc3)cs2)c1`, for which the inhibition was 15.3% (inactive).

With `Brc1ccccc1C=Nc1ccc2c(c1)OCO2`, the inhibition is 94.3% (active).

In the case of `COc1ccc(-c2coc3c(O)c(OC)ccc3c2=O)cc1`, the inhibition was 67% (active).

As to `Cc1cc(C)cc(OCCN(C)C(=O)Nc2ccc(F)cc2)c1`, the inhibition is 30.4% (inactive).

As for `O=C(COc1ccc(Cl)cc1)N1CCC(c2nc(-c3ccc(Cl)cc3F)no2)CC1`, the inhibition was 64.9% (active).

Regarding `Cc1ccc(NC(=O)CNC(=O)c2ccccc2)cc1C`, the inhibition is -8.08% (inactive).

Take `CC(C)=CCCC(C)[C@@H]1CC[C@]2(C)C3=C(CC[C@@]12C)C1(C)CC[C@H](O)C(C)(C)C1CC3` (stereo partly specified): the inhibition is 49.1% (inactive).

In the case of `CCCCc1ccc(Nc2nnc(SCC(=O)NCC)s2)cc1`, the inhibition is 83.3% (active).

Take `CCCCc1nc2sc3c(NCCN4CCOCC4)ncnc3c2c2c1COC(C)(C)C2`: the inhibition is 71.5% (active).

Take `Nc1ccc2oc(-c3cccc(I)c3)nc2c1`: the inhibition is 60.4% (active).

As for `O=C(O)CCCSc1ncnc2sc3c(c12)CCCC3`, the inhibition is 51% (active).

With `NC(c1csc(Nc2nncc3ccccc23)n1)c1ccccc1Cl` (stereo unspecified), the inhibition is 58.8% (active).

As for `CC(C)c1nnc(SCc2cccnc2)c2c1cnn2-c1ccc(F)cc1`, the inhibition is 48% (inactive).

As for `CC(C)(C)n1c(NC(=O)c2ccc(F)cc2Cl)nc2ccccc21`, the inhibition is -8.71% (inactive).

On to `CCCc1nc(-c2ccc(S(N)(=O)=O)cc2)cs1`, for which the inhibition was -6.09% (inactive).

Turning to `CC(=NNc1ccnc2cc(Cl)ccc12)c1ccc(C)o1`, the inhibition was 2.38% (inactive).

Take `Fc1ccc(CSCc2csc(-c3ccc(F)cc3)n2)cc1`: the inhibition is 38.6% (inactive).

Consider `Nc1ccc(Cl)c(-c2nc3cc(Cl)ccc3o2)c1`, for which the inhibition is 30% (inactive).

In the case of `CN(C)C=Nc1ccc(OC(F)F)c(Cl)c1`, the inhibition was 92% (active).

Consider `Cc1cc(Br)cc(Cl)c1NC(=O)C1(C)CC1(Cl)Cl` (stereo unspecified), for which the inhibition was -15.4% (inactive).

Regarding `OCc1sc(N2CCOCC2)nc1-c1ccccc1`, the inhibition is 89.7% (active).
